# Values of other authors in PubChem BioAssay AID977611.
# Among all 3,900 compounds or so, about 3,900 (100%) were called active. The limit is not given here; nearly all actives have Kd up to about 4200 µM. The set was probably picked from earlier hits. This is one part of the list. Non-standard residues stand in square brackets, D forms with d. Residues, ends and D or L forms follow the SMILES beside them. Orn(CH(NH2)2) = NC(N)NCCC[C@H](N)C(=O)O
# Experiment: PubChem AID 977611
# Settings: PDB protein-ligand complexes, literature Kd
smiles,measurement,setting,value
N#Cc1c(O)c2c(-c3ccc(-c4ccccc4O)cc3)c(Cl)sc2[nH]c1=O,Kd,"protein: 5'-AMP-activated protein kinase catalytic subunit AMPK alpha1-belta1-gamma1, PDB entry 4qfr",0.0074 µM (active)
N#Cc1c(O)c2c(-c3ccc(Br)cc3)c(Br)sc2[nH]c1=O,Kd,"protein: 5'-AMP-activated protein kinase catalytic subunit AMPK alpha1-belta1-gamma1, PDB entry 4qfs",0.9 µM (active)
Cc1nc2c(=O)[nH]c(=O)[nH]c2n(C[C@H](O)[C@H](O)[C@H](O)CO)c1=O,Kd,"protein: Major histocompatibility complex class I-related gene protein, PDB entry 4l4v",1.65 µM (active)
CCNc1cc2c(cc1C)C(c1ccccc1C(=O)OCC)c1cc(C)c(NCC)cc1O2,Kd,"protein: Putative regulatory protein, PDB entry 3vvz",26.4 µM (active)
C[C@@H](O)CN1CC2=C(C1)c1ccccc1Nc1ccccc12,Kd,"protein: Renin, PDB entry 4gj9",500 µM (active)
CC[C@H](C)[C@H](NC(=O)CNC(=O)[C@H](CCC(N)=O)NC(=O)[C@@H](NC(=O)[C@H](CC(N)=O)NC(=O)[C@@H](N)CC(=O)O)[C@@H](C)CC)C(=O)N[C@H](C(=O)N[C@@H](CCCCN)C(=O)N1CCC[C@H]1C(=O)N[C@@H](C)C(=O)N[C@H](C(=O)N[C@@H](CCCNC(N)N)C(=O)N[C@@H](CCCNC(N)N)C(=O)N[C@@H](CC(C)C)C(=O)N[C@@H](C)C(=O)N[C@@H](CCCNC(N)N)C(=O)N[C@@H](CCCNC(N)N)C(=O)NCC(=O)O)[C@@H](C)CC)[C@@H](C)O (H-DNIQGITKPAI[Orn(CH(NH2)2)][Orn(CH(NH2)2)]LA[Orn(CH(NH2)2)][Orn(CH(NH2)2)]G-OH),Kd,"protein: Histone-binding protein RBBP7, PDB entry 3cfv",0.9 µM (active)
CC[C@H](C)[C@H](NC(=O)CNC(=O)[C@@H](N)CCC(N)=O)C(=O)N[C@H](C(=O)N[C@@H](CCCCN)C(=O)N1CCC[C@H]1C(=O)N[C@@H](C)C(=O)N[C@H](C(=O)N[C@@H](CCCNC(N)N)C(=O)N[C@@H](CCCNC(N)N)C(=O)N[C@@H](CC(C)C)C(=O)N[C@@H](C)C(=O)N[C@@H](CCCNC(N)N)C(=O)N[C@@H](CCCNC(N)N)C(=O)NCC(=O)O)[C@@H](C)CC)[C@@H](C)O (H-QGITKPAI[Orn(CH(NH2)2)][Orn(CH(NH2)2)]LA[Orn(CH(NH2)2)][Orn(CH(NH2)2)]G-OH),Kd,"protein: Histone-binding protein RBBP7, PDB entry 3cfs",1.1 µM (active)
O[C@@H]1[C@H](O)CO[C@](O)(CO[P+](O)(O)O)[C@H]1O,Kd,"protein: GLUCOKINASE REGULATORY PROTEIN, PDB entry 4bb9",1 µM (active)
O=C(NCCC1C=CCCC1)Nc1ccc2nnsc2c1 (centres undefined),Kd,"protein: Protein arginine N-methyltransferase 3, PDB entry 3smq",9.5 µM (active)
OC[C@H]1O[C@@H](Oc2ccc([C@@H](c3ccc(O)c(Cl)c3)c3ccccc3S(O)(O)O)cc2Cl)[C@H](O)[C@@H](O)[C@H]1O,Kd,"protein: PA-I galactophilic lectin, PDB entry 4lk6",6.3 µM (active)
C/C(=C/C=C/C(C)=C/C(=O)O)Cc1cccc2ccc(C)cc12,Kd,"protein: Retinoic acid receptor RXR-alpha, PDB entry 4poj",0.008 µM (active)
NCc1ccc2occc2c1,Kd,"protein: CATIONIC TRYPSIN, PDB entry 4ab9",466 µM (active)
NC1C=CN([C@@H]2O[C@H](CO)[C@@H](O)[C@H]2O)C(=O)N1 (some centres undefined),Kd,"protein: Peptidyl-tRNA hydrolase, PDB entry 4jwk",0.00479 µM (active)
NC1C=CN([C@@H]2O[C@H](CNC(=O)c3c[nH]c4scc[n+]34)[C@@H](O)[C@H]2O)C(=O)N1 (some centres undefined),Kd,"protein: 2-C-methyl-D-erythritol 2,4-cyclodiphosphate synthase, PDB entry 3q8h",70 µM (active)
